Assay results published in PubChem BioAssay (NCATS).
Records with an inconclusive call do not appear. Calls come from the whole dose curve; as a rule, active = well fitted curve in either direction with a large enough effect (not every such curve was filed as active); inconclusive = small, poorly fitted or top-dose-only effect, or another doubt; inactive = flat fitted curve, though single readings scatter.

experiment: NFAT Signaling Pathway (AID 444); conditions: Jurkat NFAT-bla M1, carbachol, beta-lactamase ratio, 5 h; at 17.2 µM (top of the series) unless noted;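 note: carbachol stimulus at about its EC50 of 1 µM final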
In short: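 Jurkat cells carrying an NFAT-driven β-lactamase reporter and co-transfected muscarinic M1 receptor were treated with compound plus carbachol (1 uM final, an EC50 level) for 5 h at 37 °C. CCF4 loading followed for 1 h at RT; 460/530 nm ratio gave %activity.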
% is set by controls: 0 for no effect and ±100 for the full control effect.

Activity change, negative = inhibition, inactive:
COC(=O)CCc1c(C)[nH]c(=S)[nH]c1=O 14.4%
Oc1ccccc1-c1nc(NCCN2CCOCC2)c2ccccc2n1 25.8%
COc1ccc(Nc2nc(Nc3ccc(OC)cc3)nc(-n3[nH]c(=O)c(C)c3C)n2)cc1 -1.75%
CCc1c(C(=O)O)[nH]c2ccc(Br)cc12 -22%
COc1ccccc1N1CCN(C2CCN(C(=O)c3cc(OC)c(OC)c(OC)c3)CC2)CC1 4.07%

experiment: Stat Signaling Pathway (AID 446); conditions: ME-180 (cervical carcinoma) SIE beta-lactamase reporter, IL-6 stimulated, 5 h; at 17.2 µM (top of the series) unless noted;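 note: ME-180 cervical cancer cells given 40 pM IL-6 alongside compound; SIE-controlled beta-lactamase reporter measured as 460/530 nm FRET emission ratio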
In short: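 Overnight-plated ME-180 cells bearing a STAT Inducible Element beta-lactamase reporter; 5 h co-exposure to compound and 40 pM IL-6; values normalized to 300 pM IL-6 and 125 nM JAK inhibitor controls.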

activity, negative = inhibition, inactive:
O=C(Oc1cccnc1)c1ccco1 8.88%
CCOC(=O)c1c(N)sc(=S)c2c1CCC2 -7.28%
Cc1c(O)c(CN2CCCC(C)C2)cc2c3c(c(=O)oc12)CCC3 (configuration not stated) 6.92%
CC(C)c1nc2n[nH]c(N)c2c2c1CCCC2 -2.14%
O=C(O)CC1SC(=Nc2cccc(C(F)(F)F)c2)NC1=O (configuration not stated) -0.717%
O=C1CCc2nc3ccccc3c(=O)n2N1 -4.8%
NS(=O)(=O)c1cc2c(cc1Cl)NC(C1C[C@H]3C=C[C@@H]1C3)NS2(=O)=O (some centres not stated) -0.0433%
COc1ccc(OC)c(NC(=O)CSc2nnc(-c3ccco3)n2-c2ccc(C(=O)O)cc2)c1 -4.38%
COc1ccccc1C(=O)Nc1cc(Cl)ccc1O -4.42%
CCn1cc(/C=N/O)c(C)n1 14%
CCOC(=O)c1c(C)n(C)c2ccc(OC)c(NC(=O)CN3CCN(Cc4ccccc4)CC3)c12 -7.51%
Cc1c(C)n(C(=O)CSc2nccn2C)c2ccccc12 0.828%
